# In the supplement of paper PMC4022240:
# ± gives the standard deviation.
# T1: HaloTag-ATRX ADD domain (163-292)
# T1 chain: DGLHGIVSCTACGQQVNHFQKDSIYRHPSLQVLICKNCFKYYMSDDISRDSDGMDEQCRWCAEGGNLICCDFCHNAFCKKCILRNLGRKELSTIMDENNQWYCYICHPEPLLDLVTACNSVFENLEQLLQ
# Legend:
# Experiment in all cases: peptide microarray binding signal (635 nm), min-max normalized on array (fraction of array maximum); higher = stronger binding
# Settings in all cases: peptide region: H3 20-32
# [1] = target: T1, HaloTag-ATRX ADD domain (163-292)
# How it was run: (§1)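 An Axon GenePix 4000B scanned the arrays at 635 nm for signal and at 532 nm to catch misprints. Those arrays held histone 13-mer peptide–cellulose conjugates printed in triplicate on nitrocellulose with a Cy3 tracer, blocked overnight at 4°C and probed for 1 h at 4°C with biotin-labelled HaloTag reader fusions (10 nM to 1 μM) plus streptavidin-Alexa Fluor 647 or with rabbit histone antibodies (1:10,000 to 1:2,000) plus anti-rabbit Alexa 647. Each binding signal is a triplicate-spot mean intensity, scaled min-max within its library.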
# [2] = target: HaloTag-ING2 PHD (mouse Ing2 200-280)
# How it was run: as §1
# [3] = target: anti-H3K4me3 antibody ab8580
# How it was run: as §1
# [4] = target: anti-H3K9me3 antibody ab8898
# How it was run: as §1
# [5] = peptide modifications: H3R26cit H3K27me2, binder concentration: 1:2,000 dilution
# [6] = peptide modifications: H3R26cit H3K27me2, binder concentration: 1:10,000 dilution
# [7] = peptide modifications: H3R26cit H3K27me3, binder concentration: 1:2,000 dilution
# [8] = peptide modifications: H3R26cit H3K27me3, binder concentration: 1:10,000 dilution
# [9] = peptide modifications: H3R26cit, binder concentration: 1:2,000 dilution
# [10] = peptide modifications: H3R26cit, binder concentration: 1:10,000 dilution
# [11] = peptide modifications: H3R26me1, binder concentration: 1:2,000 dilution
# [12] = peptide modifications: H3R26me1, binder concentration: 1:10,000 dilution
# [13] = peptide modifications: H3R26me1 H3K27ac, binder concentration: 1:2,000 dilution
# [14] = peptide modifications: H3R26me1 H3K27ac, binder concentration: 1:10,000 dilution
# [15] = peptide modifications: H3R26me1 H3K27me1, binder concentration: 1:2,000 dilution
# [16] = peptide modifications: H3R26me1 H3K27me1, binder concentration: 1:10,000 dilution
# [17] = peptide modifications: H3R26me1 H3K27me2, binder concentration: 1:2,000 dilution
# [18] = peptide modifications: H3R26me1 H3K27me2, binder concentration: 1:10,000 dilution
# [19] = peptide modifications: H3R26me1 H3K27me3, binder concentration: 1:2,000 dilution
# [20] = peptide modifications: H3R26me1 H3K27me3, binder concentration: 1:10,000 dilution
# [21] = peptide modifications: H3R26me2a H3K27ac, binder concentration: 1:2,000 dilution
# [22] = peptide modifications: H3R26me2a H3K27ac, binder concentration: 1:10,000 dilution
# [23] = peptide modifications: H3R26me2a H3K27me1, binder concentration: 1:2,000 dilution
# [24] = peptide modifications: H3R26me2a H3K27me1, binder concentration: 1:10,000 dilution
binder,measurement,setting,value
LATKAARKSAPAT [H3 20-32 L A T K A A Rcit Kme2 S A P A T],peptide microarray binding signal,"[1]; peptide modifications: H3R26cit H3K27me2, binder concentration: 50 nM",0.00414 ± 5.8e-05
same,peptide microarray binding signal,"[1]; peptide modifications: H3R26cit H3K27me2, binder concentration: 500 nM",0.00333 ± 0.00011
same,peptide microarray binding signal,"[2]; peptide modifications: H3R26cit H3K27me2, binder concentration: 10 nM",0.00692 ± 0.00014
same,peptide microarray binding signal,"[2]; peptide modifications: H3R26cit H3K27me2, binder concentration: 100 nM",0.00843 ± 0.00034
same,peptide microarray binding signal,[3]; [5],0.00262 ± 0.00016
same,peptide microarray binding signal,[3]; [6],0.00314 ± 4.6e-05
same,peptide microarray binding signal,[4]; [5],0.00196 ± 6.8e-05
same,peptide microarray binding signal,[4]; [6],0.00167 ± 4.8e-05
LATKAARKSAPAT [H3 20-32 L A T K A A Rcit Kme3 S A P A T],peptide microarray binding signal,"[1]; peptide modifications: H3R26cit H3K27me3, binder concentration: 50 nM",0.00564 ± 0.00031
same,peptide microarray binding signal,"[1]; peptide modifications: H3R26cit H3K27me3, binder concentration: 500 nM",0.00676 ± 0.00027
same,peptide microarray binding signal,"[2]; peptide modifications: H3R26cit H3K27me3, binder concentration: 10 nM",0.0135 ± 0.00085
same,peptide microarray binding signal,"[2]; peptide modifications: H3R26cit H3K27me3, binder concentration: 100 nM",0.0188 ± 0.00063
same,peptide microarray binding signal,[3]; [7],0.0286 ± 0.0025
same,peptide microarray binding signal,[3]; [8],0.0204 ± 0.00089
same,peptide microarray binding signal,[4]; [7],0.0791 ± 0.0015
same,peptide microarray binding signal,[4]; [8],0.05 ± 0.006
LATKAARKSAPAT [H3 20-32 L A T K A A Rcit K S A P A T],peptide microarray binding signal,"[1]; peptide modifications: H3R26cit, binder concentration: 50 nM",0.00411 ± 8.3e-05
same,peptide microarray binding signal,"[1]; peptide modifications: H3R26cit, binder concentration: 500 nM",0.00633 ± 0.00025
same,peptide microarray binding signal,"[2]; peptide modifications: H3R26cit, binder concentration: 10 nM",0.00824 ± 0.00018
same,peptide microarray binding signal,"[2]; peptide modifications: H3R26cit, binder concentration: 100 nM",0.0125 ± 0.00034
same,peptide microarray binding signal,[3]; [9],0.00296 ± 0.00035
same,peptide microarray binding signal,[3]; [10],0.00285 ± 6.5e-05
same,peptide microarray binding signal,[4]; [9],0.00168 ± 3.3e-05
same,peptide microarray binding signal,[4]; [10],0.00138 ± 1.4e-05
LATKAARKSAPAT [H3 20-32 L A T K A A Rme K S A P A T],peptide microarray binding signal,"[1]; peptide modifications: H3R26me1, binder concentration: 50 nM",0.00408 ± 8.9e-05
same,peptide microarray binding signal,"[1]; peptide modifications: H3R26me1, binder concentration: 500 nM",0.006381 ± 3.8e-05
same,peptide microarray binding signal,"[2]; peptide modifications: H3R26me1, binder concentration: 10 nM",0.00824 ± 0.00019
same,peptide microarray binding signal,"[2]; peptide modifications: H3R26me1, binder concentration: 100 nM",0.0116 ± 0.00028
same,peptide microarray binding signal,[3]; [11],0.00342 ± 0.0002
same,peptide microarray binding signal,[3]; [12],0.00325 ± 0.00018
same,peptide microarray binding signal,[4]; [11],0.00187 ± 4.7e-05
same,peptide microarray binding signal,[4]; [12],0.00161 ± 3.1e-05
LATKAARKSAPAT [H3 20-32 L A T K A A Rme Kac S A P A T],peptide microarray binding signal,"[1]; peptide modifications: H3R26me1 H3K27ac, binder concentration: 50 nM",0.00429 ± 0.00036
same,peptide microarray binding signal,"[1]; peptide modifications: H3R26me1 H3K27ac, binder concentration: 500 nM",0.0144 ± 0.0011
same,peptide microarray binding signal,"[2]; peptide modifications: H3R26me1 H3K27ac, binder concentration: 10 nM",0.0271 ± 0.0026
same,peptide microarray binding signal,"[2]; peptide modifications: H3R26me1 H3K27ac, binder concentration: 100 nM",0.0327 ± 0.0033
same,peptide microarray binding signal,[3]; [13],0.00627 ± 0.0032
same,peptide microarray binding signal,[3]; [14],0.00987 ± 0.00026
same,peptide microarray binding signal,[4]; [13],0.0058 ± 0.00049
same,peptide microarray binding signal,[4]; [14],0.00306 ± 0.00012
LATKAARKSAPAT [H3 20-32 L A T K A A Rme Kme S A P A T],peptide microarray binding signal,"[1]; peptide modifications: H3R26me1 H3K27me1, binder concentration: 50 nM",0.00489 ± 4.8e-05
same,peptide microarray binding signal,"[1]; peptide modifications: H3R26me1 H3K27me1, binder concentration: 500 nM",0.00657 ± 0.0021
same,peptide microarray binding signal,"[2]; peptide modifications: H3R26me1 H3K27me1, binder concentration: 10 nM",0.00794
same,peptide microarray binding signal,"[2]; peptide modifications: H3R26me1 H3K27me1, binder concentration: 100 nM",0.0109 ± 0.00039
same,peptide microarray binding signal,[3]; [15],0.00355 ± 0.00035
same,peptide microarray binding signal,[3]; [16],0.00474 ± 0.00018
same,peptide microarray binding signal,[4]; [15],0.0024 ± 8.4e-05
same,peptide microarray binding signal,[4]; [16],0.001557 ± 1.5e-05
LATKAARKSAPAT [H3 20-32 L A T K A A Rme Kme2 S A P A T],peptide microarray binding signal,"[1]; peptide modifications: H3R26me1 H3K27me2, binder concentration: 50 nM",0.00392 ± 0.00013
same,peptide microarray binding signal,"[1]; peptide modifications: H3R26me1 H3K27me2, binder concentration: 500 nM",0.002619 ± 2.1e-05
same,peptide microarray binding signal,"[2]; peptide modifications: H3R26me1 H3K27me2, binder concentration: 10 nM",0.00483 ± 0.00013
same,peptide microarray binding signal,"[2]; peptide modifications: H3R26me1 H3K27me2, binder concentration: 100 nM",0.00517 ± 7.1e-05
same,peptide microarray binding signal,[3]; [17],0.00176
same,peptide microarray binding signal,[3]; [18],0.00194
same,peptide microarray binding signal,[4]; [17],0.00106 ± 2.2e-05
same,peptide microarray binding signal,[4]; [18],0.001211 ± 1.2e-05
LATKAARKSAPAT [H3 20-32 L A T K A A Rme Kme3 S A P A T],peptide microarray binding signal,"[1]; peptide modifications: H3R26me1 H3K27me3, binder concentration: 50 nM",0.00668 ± 0.00028
same,peptide microarray binding signal,"[1]; peptide modifications: H3R26me1 H3K27me3, binder concentration: 500 nM",0.019 ± 0.0018
same,peptide microarray binding signal,"[2]; peptide modifications: H3R26me1 H3K27me3, binder concentration: 10 nM",0.0343 ± 0.0033
same,peptide microarray binding signal,"[2]; peptide modifications: H3R26me1 H3K27me3, binder concentration: 100 nM",0.0417 ± 0.0052
same,peptide microarray binding signal,[3]; [19],0.0743 ± 0.016
same,peptide microarray binding signal,[3]; [20],0.0599 ± 0.0085
same,peptide microarray binding signal,[4]; [19],0.162 ± 0.016
same,peptide microarray binding signal,[4]; [20],0.0985 ± 0.023
LATKAARKSAPAT [H3 20-32 L A T K A A Rme2a Kac S A P A T],peptide microarray binding signal,"[1]; peptide modifications: H3R26me2a H3K27ac, binder concentration: 50 nM",0.00467 ± 0.00027
same,peptide microarray binding signal,"[1]; peptide modifications: H3R26me2a H3K27ac, binder concentration: 500 nM",0.0126 ± 0.0011
same,peptide microarray binding signal,"[2]; peptide modifications: H3R26me2a H3K27ac, binder concentration: 10 nM",0.0197 ± 0.0013
same,peptide microarray binding signal,"[2]; peptide modifications: H3R26me2a H3K27ac, binder concentration: 100 nM",0.0246 ± 0.0016
same,peptide microarray binding signal,[3]; [21],0.00936 ± 0.0018
same,peptide microarray binding signal,[3]; [22],0.0107 ± 0.00049
same,peptide microarray binding signal,[4]; [21],0.00763 ± 0.0006
same,peptide microarray binding signal,[4]; [22],0.00565 ± 0.00056
LATKAARKSAPAT [H3 20-32 L A T K A A Rme2a Kme S A P A T],peptide microarray binding signal,"[1]; peptide modifications: H3R26me2a H3K27me1, binder concentration: 50 nM",0.00489 ± 1.8e-05
same,peptide microarray binding signal,"[1]; peptide modifications: H3R26me2a H3K27me1, binder concentration: 500 nM",0.00571 ± 0.00016
same,peptide microarray binding signal,"[2]; peptide modifications: H3R26me2a H3K27me1, binder concentration: 10 nM",0.0113
same,peptide microarray binding signal,"[2]; peptide modifications: H3R26me2a H3K27me1, binder concentration: 100 nM",0.0169 ± 0.00094
same,peptide microarray binding signal,[3]; [23],0.00704 ± 0.00042
same,peptide microarray binding signal,[3]; [24],0.00879 ± 0.00091
same,peptide microarray binding signal,[4]; [23],0.00356 ± 0.00021
same,peptide microarray binding signal,[4]; [24],0.00236 ± 3.7e-05
